PubChem BioAssay AID1645857 (Buhrlage Lab, Dana-Farber Cancer Institute and Novartis …, 2021)
In all, about 47,000 compounds went through this assay and about 1,400 (3%) were called active. No stated cut-off is given here; in the data, active means inhibition above about 30%; inactive means the rest. The list comes from a sample in which actives are over-represented; it also holds similar structures and randomly drawn compounds.

molecular target: Ubiquitin carboxyl-terminal hydrolase 28 (Homo sapiens) (UniProt Q96RU2); test: blocks human USP28 ubiquitin-rhodamine cleavage (AID 1645857); settings: purified USP28, Ub-rhodamine cleavage fluorescence, 30 min; at 25 µM; active compounds read high
Sequence (Q96RU2 whole entry, looked up): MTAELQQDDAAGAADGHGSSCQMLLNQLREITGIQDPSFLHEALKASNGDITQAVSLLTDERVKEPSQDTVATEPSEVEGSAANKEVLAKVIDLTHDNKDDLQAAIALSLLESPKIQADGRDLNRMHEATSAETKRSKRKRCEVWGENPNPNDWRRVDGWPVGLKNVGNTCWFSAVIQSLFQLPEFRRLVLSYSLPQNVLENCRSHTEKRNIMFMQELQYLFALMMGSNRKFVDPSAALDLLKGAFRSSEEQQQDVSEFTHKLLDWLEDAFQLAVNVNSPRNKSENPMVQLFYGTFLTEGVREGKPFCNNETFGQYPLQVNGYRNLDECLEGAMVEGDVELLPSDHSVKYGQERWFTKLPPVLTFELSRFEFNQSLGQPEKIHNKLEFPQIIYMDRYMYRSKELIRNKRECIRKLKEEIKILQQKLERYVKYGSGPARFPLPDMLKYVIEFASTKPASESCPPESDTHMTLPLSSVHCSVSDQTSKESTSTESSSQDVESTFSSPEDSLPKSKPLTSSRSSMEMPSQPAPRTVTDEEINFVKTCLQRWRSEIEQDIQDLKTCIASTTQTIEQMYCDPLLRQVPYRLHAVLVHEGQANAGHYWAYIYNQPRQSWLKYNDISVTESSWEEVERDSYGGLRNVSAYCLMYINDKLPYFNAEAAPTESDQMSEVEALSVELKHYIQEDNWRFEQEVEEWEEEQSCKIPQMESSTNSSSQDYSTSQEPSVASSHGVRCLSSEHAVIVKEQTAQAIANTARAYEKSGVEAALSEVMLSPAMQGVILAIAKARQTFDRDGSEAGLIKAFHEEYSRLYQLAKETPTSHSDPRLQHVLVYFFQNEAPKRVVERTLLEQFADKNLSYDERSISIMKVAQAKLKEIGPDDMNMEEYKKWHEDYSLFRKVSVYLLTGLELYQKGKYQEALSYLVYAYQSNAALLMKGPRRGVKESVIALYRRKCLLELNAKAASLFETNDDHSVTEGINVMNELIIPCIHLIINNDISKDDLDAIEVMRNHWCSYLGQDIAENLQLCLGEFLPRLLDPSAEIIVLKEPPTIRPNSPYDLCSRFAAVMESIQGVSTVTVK

inhibition, inactive:
COc1ccc(OC)c(-n2c(CNC(=O)c3ccco3)nnc2SCC(=O)N2CCc3ccccc32)c1 0.00951%
c1ccc(-c2csc3ncnc(NC4CCCc5ccccc54)c23)cc1 (stereo unspecified) -4.83%
CCCCNC(=O)Cc1csc(COc2ccc(C)cc2)n1 2.41%
CCN(C(=O)CSc1nnc(-c2ccoc2C)o1)c1ccccc1 6.53%
COc1ccc(CNC(=O)[C@H](CCSC)NC(=O)[C@@H]2Cc3c([nH]c4ccccc34)C3c4ccccc4C(=O)N32)cc1 (stereo partly specified) -15%
CC(C)(C)c1nn(-c2ccccc2)c2[nH]c(=O)c(CNCCc3ccccc3)cc12 20.3%
C#CCOc1ccc(CN2CCc3nc(-c4cccnc4)[nH]c(=O)c3C2)cc1OC -1.43%
COc1cccc(-c2noc(CN3CCCC3c3cc(OC)ccc3OC)n2)c1 (stereo unspecified) -19.5%
COc1ccc(NS(=O)(=O)c2cc(NC(=O)/C=C/c3cccc(OC)c3)ccc2OC)cc1 19.1%
O=C(NC1CCCC1)c1ccccc1N1C(=O)[C@@H]2Cc3c([nH]c4ccccc34)C(c3ccc(F)cc3)N2C1=O (stereo partly specified) -2.2%
COc1ccc(-c2cnc(SCCNC(=O)c3cccc(F)c3)[nH]2)cc1 12.3%
CN1CCN(c2ncc3c(=O)n(CC4CCCO4)ccc3n2)CC1 (stereo unspecified) -10.1%
CC(C)(C)c1ccc(C(=O)Nc2cccc(-c3nc4ncccc4o3)c2)cc1 2.33%
NCCCC(=O)N1CCC2(CC1)C(=O)NCN2C(=O)Cc1ccccc1 -0.0141%
Cc1cc(C(=O)CSc2nnc(-c3ccc(F)cc3)n2C)c(C)n1C -21.9%
Cn1cc(-c2nc(C(=O)Nc3ccc(F)cc3)cs2)c2cccnc21 21.1%
O=C(Cc1ccccc1F)N1CCCC(c2[nH]nc3nccnc23)C1 (stereo unspecified) 1.05%
CC(C)(C)C(=O)OCc1noc(-c2ccccc2)n1 7.9%
COc1ccc(CNC(=O)c2ccccc2-c2ncc(-c3ccccc3)o2)cc1 21.9%
O=C(COc1ccccc1)N1CCc2[nH]nc(-c3ccccc3)c2C1 5.14%
O=C(Cc1ccc(F)cc1)Nc1ccccc1Cc1ccccc1 11.8%
CCOc1ccc2[nH]c3c(=O)n(Cc4cccnc4)cnc3c2c1 13.7%
COc1ccc(-c2nc(-c3nnn(Cc4cccc(F)c4)c3C)no2)cc1 19.7%
CCOc1ccc2nc3sc(C(=O)N4CCCC4)c(N)c3cc2c1 -2.52%
O=C1COC2(CCN(c3ncccn3)CC2)CN1Cc1cccc(F)c1 -14.6%
CN1CCc2onc(-c3cccc(CN)c3)c2C1=O 11.5%
COc1ccccc1NC(=O)C1=C(C)Nc2ncnn2C1c1ccc(C)o1 (stereo unspecified) 1.41%
O=C(c1ccccc1)N1CCC2(CC1)OCCCO2 4.41%
COc1cc(OC)cc(C(=O)Nc2ccc(S(=O)(=O)Nc3cc(C)on3)cc2)c1 12.8%
CC(C)C(=O)N1c2ncnn2C(c2ccc(Cl)cc2)CC1c1ccccc1 (stereo unspecified) -5.15%
O=C(NCc1ccc2c(c1)OCO2)c1cncc(NS(=O)(=O)c2ccc3c(c2)OCCO3)c1 4.62%
O=C(NCc1ccccc1)c1noc2c1CCc1sccc1-2 0.0745%
O=C(CN1CCC2(CC=CCN(CCc3ccccc3)C2=O)CC1)Nc1ccc(F)cc1 -25.4%
CC(=O)c1ccc(N2CCN(CC(=O)c3c(N)n(Cc4ccccc4)c(=O)n(C)c3=O)CC2)cc1 -11.8%
N#Cc1ccc(C(=O)N2CCC(c3nc(-c4ccccc4)no3)CC2)cc1 3.9%
Cc1cc(C(F)(F)F)n2nc(C3CCN(C(=O)c4cc5ccccc5s4)C3)cc2n1 (stereo unspecified) 17.6%
O=C(COc1ccccc1)Nc1cnc(-c2cccc(Cl)c2)nc1 0.526%
Cc1ccc(CC(=O)Nc2nnc(C3CC(=O)N(c4ccc(C)c(C)c4)C3)s2)cc1 (stereo unspecified) 13.1%
Cc1ccccc1Nc1nc(N)nc(CSc2ccccc2)n1 -0.136%
Cc1cccc(NC(=O)Nc2ccc3c(c2)N(S(=O)(=O)c2ccccc2)CC3)c1C -0.657%
COc1ccc(N(CC(=O)N2CCc3ccccc32)S(=O)(=O)c2ccccc2)cc1 -2%
COc1ccccc1CC(NC(C)=O)C(=O)NC1CCN(C(=O)c2cccc(C)c2)CC1 (stereo unspecified) -1.93%
Cc1cc(NC(=O)COC(=O)c2cccc(C)c2O)ccc1Br 5.74%

inhibition, active:
COc1cc(O)sc1C=Nc1ccc(Oc2ccccc2)cc1 40.7%
O=C(COc1ccc2ccccc2c1)NCc1nnnn1-c1ccc(Cl)cc1 30.4%
CC(=O)Nc1cccnc1-c1ccc(C(=O)Nc2ccc(C)c(C)c2)cc1 37.1%
Cc1ccc(C(=O)Nc2nc3c(s2)CCC3C(=O)NCc2ccncc2)cc1 (stereo unspecified) 37.1%
c1ccc(-c2ccc(NCc3ccc4c(c3)OCO4)nn2)cc1 61.2%
O=C(CSc1ncnc2c1oc1ccccc12)NC1CCCC1 46.9%
CC(=O)c1ccc(Cc2ncc(C(F)(F)F)cc2Cl)s1 61%
Cn1cc(CCNC(=O)c2cc3ccccc3[nH]2)c2cccnc21 63.9%
COc1ccc(-c2[nH]c3ccccc3c2SCCNC(=O)c2ccc(S(=O)(=O)N3CCOCC3)cc2)cc1 32.8%
Cc1ccc(CNC(=O)CCCn2c(=O)c3sccc3n(CC(=O)OCc3ccccc3)c2=O)cc1 45.6%
CCOc1ccc(NC(=S)Nc2ccc(Cc3ccncc3)cc2)cc1 36.8%
CC(C)=CCC(O)C1=CC(=O)c2c(O)ccc(O)c2C1=O (stereo unspecified) 93.4%
Cn1cc(CCNC(=O)Nc2cc(F)ccc2F)c2cccnc21 44.1%
